# In article PMC5540273 (PLoS ONE, 2017):
# Like-named read-outs stand apart in the source and are kept apart here.
# Columns and labels:
# TESK1 = settings: concentration: 1 μM,replicates: in singlicate; n = 1
# TGFBR1 = settings: n = 1
# TGFBR2 = settings: concentration: 1 μM,replicates: in singlicate; n = 1
# TIE1 = settings: concentration: 1 μM,replicates: in singlicate; n = 1
# TIE2 = tested on: T1, TIE2; settings: concentration: 1 μM,replicates: in singlicate; n = 1
# T1 construct: gene TEK
# TLK1 = settings: concentration: 1 μM,replicates: in singlicate; n = 1
# TLK2 = settings: concentration: 1 μM,replicates: in singlicate; n = 1
# TNIK = settings: concentration: 1 μM,replicates: in singlicate; n = 1
# TNK1 = settings: concentration: 1 μM,replicates: in singlicate; n = 1
# TNK2 = settings: concentration: 1 μM,replicates: in singlicate; n = 1
# TNNI3K = settings: concentration: 1 μM,replicates: in singlicate; n = 1
# TRKA = tested on: T2, TRKA; settings: concentration: 1 μM,replicates: in singlicate; n = 1
# T2 construct: gene NTRK1
# TRKB = settings: concentration: 1 μM,replicates: in singlicate; n = 1
# TRKC = tested on: T3, TRKC; settings: concentration: 1 μM,replicates: in singlicate; n = 1
# T3 construct: gene NTRK3
# TRPM6 = settings: concentration: 1 μM,replicates: in singlicate; n = 1
# TSSK1B = settings: concentration: 1 μM,replicates: in singlicate; n = 1
# TSSK3 = settings: concentration: 1 μM,replicates: in singlicate; n = 1
# TTK = settings: concentration: 1 μM,replicates: in singlicate; n = 1
# TXK = settings: concentration: 1 μM,replicates: in singlicate; n = 1
# [1] = tested on: TYK2(JH1domain-catalytic); settings: concentration: 1 μM,replicates: in singlicate; n = 1
# [2] = concentration: 1 μM,replicates: in singlicate
# 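Note: KINOMEscan kinase panel screen.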
structure (smiles),measurement,setting,value
CN(C)CC(O)COc1ccc(Nc2nccc(-c3cnn4nc(N5CCOCC5)ccc34)n2)cc1 (centres unmarked) [GW767488],%Inh,TESK1,10%
same,%Inh,TGFBR1; [2],8%
same,%Inh,TGFBR2,78%
same,%Inh,TIE1,41%
same,%Inh,TIE2,27%
same,%Inh,TLK1,51%
same,%Inh,TLK2,50%
same,%Inh,TNIK,1%
same,%Inh,TNK1,0%
same,%Inh,TNK2,0%
same,%Inh,TNNI3K,0%
same,%Inh,TRKA,81%
same,%Inh,TRKB,31%
same,%Inh,TRKC,45%
same,%Inh,TRPM6,33%
same,%Inh,TSSK1B,5%
same,%Inh,TSSK3,65%
same,%Inh,TTK,57%
same,%Inh,TXK,3%
same,%Inh,[1],66%
Cc1cc(C(=O)Nc2ccc(Oc3ccc4nc(NC(=O)C5CC5)cn4n3)cc2)nn1-c1ccccc1,%Inh,TESK1,16%
same,%Inh,TGFBR1; [2],30%
same,%Inh,TGFBR2,21%
same,%Inh,TIE1,82%
same,%Inh,TIE2,38%
same,%Inh,TLK1,0%
same,%Inh,TLK2,0%
same,%Inh,TNIK,12%
same,%Inh,TNK1,53%
same,%Inh,TNK2,0%
same,%Inh,TNNI3K,14%
same,%Inh,TRKA,100%
same,%Inh,TRKB,64%
same,%Inh,TRKC,12%
same,%Inh,TRPM6,0%
same,%Inh,TSSK1B,0%
same,%Inh,TSSK3,0%
same,%Inh,TTK,26%
same,%Inh,TXK,22%
same,%Inh,[1],15%
Cc1n[nH]c2ccc(-c3cc(OC[C@@H](N)Cc4ccccc4)cnc3-c3ccoc3)cc12.O=C(O)C(F)(F)F.O=C(O)C(F)(F)F [GSK507358],%Inh,TESK1,19%
same,%Inh,TGFBR1; [2],0%
same,%Inh,TGFBR2,0%
same,%Inh,TIE1,0%
same,%Inh,TIE2,0%
same,%Inh,TLK1,0%
same,%Inh,TLK2,0%
same,%Inh,TNIK,96.5%
same,%Inh,TNK1,0%
same,%Inh,TNK2,10%
same,%Inh,TNNI3K,0%
same,%Inh,TRKA,0%
same,%Inh,TRKB,0%
same,%Inh,TRKC,15%
same,%Inh,TRPM6,0%
same,%Inh,TSSK1B,0%
same,%Inh,TSSK3,6%
same,%Inh,TTK,0%
same,%Inh,TXK,0%
same,%Inh,[1],7%
O=C(NCCNc1ccnc(NCc2ccc(F)cc2)n1)c1cc2ccccc2s1 [GSK1379944],%Inh,TESK1,44%
same,%Inh,TGFBR1; [2],6%
same,%Inh,TGFBR2,0%
same,%Inh,TIE1,0%
same,%Inh,TIE2,0%
same,%Inh,TLK1,0%
same,%Inh,TLK2,0%
same,%Inh,TNIK,0%
same,%Inh,TNK1,0%
same,%Inh,TNK2,17%
same,%Inh,TNNI3K,69%
same,%Inh,TRKA,0%
same,%Inh,TRKB,0%
same,%Inh,TRKC,22%
same,%Inh,TRPM6,1%
same,%Inh,TSSK1B,16%
same,%Inh,TSSK3,4%
same,%Inh,TTK,0%
same,%Inh,TXK,11%
same,%Inh,[1],2%
Cc1ccc2c(-c3ccncc3)c(-c3ccc(F)cc3)nn2c1.Cl [GW461484],%Inh,TESK1,5%
same,%Inh,TGFBR1; [2],53%
same,%Inh,TGFBR2,2%
same,%Inh,TIE1,0%
same,%Inh,TIE2,0%
same,%Inh,TLK1,0%
same,%Inh,TLK2,0%
same,%Inh,TNIK,66%
same,%Inh,TNK1,15%
same,%Inh,TNK2,0%
same,%Inh,TNNI3K,5%
same,%Inh,TRKA,18%
same,%Inh,TRKB,0%
same,%Inh,TRKC,2%
same,%Inh,TRPM6,8%
same,%Inh,TSSK1B,9%
same,%Inh,TSSK3,9%
same,%Inh,TTK,0%
same,%Inh,TXK,0%
same,%Inh,[1],0%
O=C(NCCCN1CCOC1=O)c1cnc(NCc2cc(Cl)ccc2Cl)nc1NC1CCCC1,%Inh,TESK1,23%
same,%Inh,TGFBR1; [2],10%
same,%Inh,TGFBR2,26%
same,%Inh,TIE1,0%
same,%Inh,TIE2,0%
same,%Inh,TLK1,10%
same,%Inh,TLK2,2%
same,%Inh,TNIK,17%
same,%Inh,TNK1,0%
same,%Inh,TNK2,17%
same,%Inh,TNNI3K,9%
same,%Inh,TRKA,15%
same,%Inh,TRKB,0%
same,%Inh,TRKC,4%
same,%Inh,TRPM6,2%
same,%Inh,TSSK1B,0%
same,%Inh,TSSK3,0%
same,%Inh,TTK,17%
same,%Inh,TXK,17%
same,%Inh,[1],0%
Cl.Cl.NC[C@H](Cc1ccc(C(F)(F)F)cc1)NC(=O)c1cc(Br)c(-c2ccnc3[nH]ccc23)s1 [GSK1487252],%Inh,TESK1,24%
same,%Inh,TGFBR1; [2],0%
same,%Inh,TGFBR2,0%
same,%Inh,TIE1,35%
same,%Inh,TIE2,0%
same,%Inh,TLK1,8%
same,%Inh,TLK2,4%
same,%Inh,TNIK,0%
same,%Inh,TNK1,0%
same,%Inh,TNK2,19%
same,%Inh,TNNI3K,13%
same,%Inh,TRKA,86%
same,%Inh,TRKB,67%
same,%Inh,TRKC,74%
same,%Inh,TRPM6,0%
same,%Inh,TSSK1B,0%
same,%Inh,TSSK3,2%
same,%Inh,TTK,10%
same,%Inh,TXK,0%
same,%Inh,[1],3%
Cc1occc1-c1nc(N)c(OC[C@@H](N)Cc2c[nH]c3ccccc23)cc1-c1cc2c(C)n[nH]c2cn1 [GSK1660450],%Inh,TESK1,10%
same,%Inh,TGFBR1; [2],0%
same,%Inh,TGFBR2,0%
same,%Inh,TIE1,28%
same,%Inh,TIE2,2%
same,%Inh,TLK1,0%
same,%Inh,TLK2,0%
same,%Inh,TNIK,95.7%
same,%Inh,TNK1,27%
same,%Inh,TNK2,10%
same,%Inh,TNNI3K,20%
same,%Inh,TRKA,3%
same,%Inh,TRKB,0%
same,%Inh,TRKC,0%
same,%Inh,TRPM6,22%
same,%Inh,TSSK1B,20%
same,%Inh,TSSK3,5%
same,%Inh,TTK,32%
same,%Inh,TXK,43%
same,%Inh,[1],3%
C[C@H]1Oc2cc(cnc2N)-c2c(nn(C)c2C#N)CN(C)C(=O)c2ccc(F)cc21,%Inh,TESK1,77%
same,%Inh,TGFBR1; [2],33%
same,%Inh,TGFBR2,0%
same,%Inh,TIE1,0%
same,%Inh,TIE2,18%
same,%Inh,TLK1,0%
same,%Inh,TLK2,6%
same,%Inh,TNIK,0%
same,%Inh,TNK1,93.4%
same,%Inh,TNK2,99.4%
same,%Inh,TNNI3K,0%
same,%Inh,TRKA,97.7%
same,%Inh,TRKB,93.4%
same,%Inh,TRKC,78%
same,%Inh,TRPM6,0%
same,%Inh,TSSK1B,58%
same,%Inh,TSSK3,0%
same,%Inh,TTK,7%
same,%Inh,TXK,0%
same,%Inh,[1],0%
Cc1cc2cn[nH]c2cc1-c1cccc2c(N)c(C(N)=O)nnc12,%Inh,TESK1,9%
same,%Inh,TGFBR1; [2],12%
same,%Inh,TGFBR2,80%
same,%Inh,TIE1,2%
same,%Inh,TIE2,31%
same,%Inh,TLK1,25%
same,%Inh,TLK2,12%
same,%Inh,TNIK,0%
same,%Inh,TNK1,36%
same,%Inh,TNK2,94.2%
same,%Inh,TNNI3K,0%
same,%Inh,TRKA,51%
same,%Inh,TRKB,66%
same,%Inh,TRKC,54%
same,%Inh,TRPM6,75%
same,%Inh,TSSK1B,0%
same,%Inh,TSSK3,28%
same,%Inh,TTK,34%
same,%Inh,TXK,95.4%
same,%Inh,[1],71%
Cc1ccc(-n2nc(C(C)(C)C)cc2NC(=O)Nc2ccc(OCCN3CCOCC3)c3ccccc23)cc1 [GW839464],%Inh,TESK1,28%
same,%Inh,TGFBR1; [2],0%
same,%Inh,TGFBR2,13%
same,%Inh,TLK1,3%
same,%Inh,TLK2,5%
same,%Inh,TNIK,92%
same,%Inh,TNK1,22%
same,%Inh,TNK2,31%
same,%Inh,TNNI3K,0%
same,%Inh,TRKA,32%
same,%Inh,TRKB,70%
same,%Inh,TRPM6,0%
same,%Inh,TSSK1B,10%
same,%Inh,TSSK3,0%
same,%Inh,TTK,31%
same,%Inh,TXK,13%
same,%Inh,[1],0%
CN(C)CCOc1ccc(-c2cc(-c3c[nH]nc3-c3ccccn3)ccn2)cc1 [GW835314],%Inh,TESK1,15%
same,%Inh,TGFBR1; 1 µM,99%
same,%Inh,TGFBR2,96.6%
same,%Inh,TIE1,0%
same,%Inh,TIE2,14%
same,%Inh,TLK1,26%
same,%Inh,TLK2,0%
same,%Inh,TNIK,82%
same,%Inh,TNK1,41%
same,%Inh,TNK2,58%
same,%Inh,TNNI3K,12%
same,%Inh,TRKA,0%
same,%Inh,TRKB,0%
same,%Inh,TRKC,32%
same,%Inh,TRPM6,2%
same,%Inh,TSSK1B,0%
same,%Inh,TSSK3,0%
same,%Inh,TTK,0%
same,%Inh,TXK,8%
same,%Inh,[1],31%
CCN(CC)CCOc1ccc(Nc2ncc3cc(-c4c(Cl)cccc4Cl)c(=O)n(C)c3n2)cc1 [SB-601273],%Inh,TESK1,97.6%
same,%Inh,TGFBR1; [2],99.5%
same,%Inh,TGFBR2,98%
same,%Inh,TIE1,94%
same,%Inh,TIE2,98.8%
same,%Inh,TLK1,5%
same,%Inh,TLK2,2%
same,%Inh,TNIK,96.8%
same,%Inh,TNK1,100%
same,%Inh,TNK2,100%
same,%Inh,TNNI3K,100%
same,%Inh,TRKA,100%
same,%Inh,TRKB,43%
same,%Inh,TRKC,92.9%
same,%Inh,TRPM6,48%
same,%Inh,TSSK1B,56%
same,%Inh,TSSK3,24%
same,%Inh,TTK,59%
same,%Inh,TXK,99.5%
same,%Inh,[1],96.7%
